Potency data for 36 compounds are collected here from PubChem BioAssay AID504636 (National Center for Advancing Translational Sciences (NCATS), 2011).

Hit rate of the full screen: of about 1,100 compounds, about 490 (45%) were called active. Roughly 33% stayed inconclusive and do not appear here. Calls come from the whole dose curve. The set was probably picked from earlier hits. This excerpt belongs to a sample that is enriched for actives.
Potency is the fitted concentration of half-maximal effect.

ATP-dependent 6-phosphofructokinase (Trypanosoma brucei brucei), sequence (O15648 whole entry, looked up): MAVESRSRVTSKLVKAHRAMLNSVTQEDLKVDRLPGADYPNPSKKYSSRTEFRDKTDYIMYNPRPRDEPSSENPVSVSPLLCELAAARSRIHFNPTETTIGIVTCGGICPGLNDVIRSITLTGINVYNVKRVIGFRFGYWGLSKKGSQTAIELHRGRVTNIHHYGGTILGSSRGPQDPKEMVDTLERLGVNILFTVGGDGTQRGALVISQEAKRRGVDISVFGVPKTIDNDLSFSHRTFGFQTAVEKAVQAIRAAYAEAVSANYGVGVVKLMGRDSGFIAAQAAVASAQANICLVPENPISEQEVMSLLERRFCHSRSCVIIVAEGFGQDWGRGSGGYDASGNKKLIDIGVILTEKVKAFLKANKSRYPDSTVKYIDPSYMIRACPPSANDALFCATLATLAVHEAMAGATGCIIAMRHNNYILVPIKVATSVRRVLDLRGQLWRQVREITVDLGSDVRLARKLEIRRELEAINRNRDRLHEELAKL

The test concerns the target ATP-dependent 6-phosphofructokinase (Trypanosoma brucei brucei) (UniProt O15648). Put plainly: Tb PFK orthogonal confirmatory assay using ATP depletion (Kinase-Glo Plus) as an alternative measure of Tb PFK activity: Hit Validation. Note: nearly all actives have a fitted effect of over 60% in size. As to conditions: Tb PFK enzyme, Kinase-Glo Plus luminescence; series mostly up to 57.5 µM. From the text:
Various species of the protozoan family Trypanosomatidae are responsible for a range of serious human diseases in tropical and subtropical areas of the world. […] Many of the disorders caused by trypanosomatids are fatal if left untreated, but most currently used drugs are inefficient and toxic.
Oxidative metabolism involving the mitochondrial tricarboxylic acid cycle and oxidative phosphorylation are repressed in these parasites, and recent RNA interference (RNAi) experiments have shown that even partial depletion of certain individual glycolytic enzymes can lead to the death of cultured parasites. One such glycolytic enzyme, phosphofructokinase (PFK), catalyzes the formation of fructose-1,6-bisphosphate (F1,6BP) and ADP from fructose-6-phosphate (F6P) and ATP, and in many metabolic circumstances makes an important contribution to the control of flux through the glycolytic pathway. As a specific glycolytic target, PFK is particularly attractive as it catalyzes the first irreversible step in glycolysis, and structural and kinetic studies have shown very substantial and essential differences from corresponding host enzymes, allowing for the discovery of parasite-selective inhibitors.
The primary qHTS data of T. brucei PFK and ADP-Glo confirmatory data are available in PubChem (AIDs: 485367 and 485368). A luminescent secondary assay was also performed that used luciferase-based nucleotide detection (Kinase-Glo Plus, Promega) similar to the qHTS, but which used ATP (rather than ADP) concentration as an alternate measure of T. brucei PFK activity. The assay measures substrate depletion (ATP) rather than product formation (ADP), coupled to an identical manner of luciferase-based signal detection. As such, compounds which truly act on T. brucei PFK produce a change in signal in the opposite direction of the primary qHTS assay, while compounds which affect the final luciferase reaction produce signal changes in identical directions. Compounds were screened as a concentration-titration series that ranged from 57uM to 0.7nM.
1. Verlinde, C.L., et al., Glycolysis as a target for the design of new anti-trypanosome drugs. Drug Resist Updat, 2001. 4(1): p. 50-65.
2. Albert, M.A., et al., Experimental and in silico analyses of glycolytic flux control in bloodstream form Trypanosoma brucei. J Biol Chem, 2005. 280(31): p. 28306-15.
3. […] J Mol Biol, 2009. 385(5): p. 1519-33.
NIH Molecular Libraries Probe Production Network [MLPCN]
NIH Chemical Genomics Center [NCGC]
PI Name: Dr. Malcolm Walkinshaw
Substrate buffer was dispensed into white, solid 1536-well plates at 3ul/well in 0.1M triethanolamine (TEA) buffer, pH 8.0, containing final concentrations of 5 mM MgCl2, 0.01% Tween20, 0.5 mM fructose-6-phosphate (F6P) and 0.1mM ATP. Then, 23nl of compounds or DMSO were delivered to each well using a pin tool. One ul T. brucei PFK (0.1M TEA, 0.01% Tween20, 0.1% bovine serum albumin (BSA) and 1.25nM PFK, final concentrations) was then dispensed, and plates were incubated at room temperature for 45 min. The luminescent detection reagent, Kinase-Glo Plus (Promega), was then added at 2ul/well and incubated for ten minutes at room temperature. The plates were measured on a ViewLux plate reader for luminescent signal using a clear filter with a one second exposure. The %Activity was determined from the corrected luminescence values. As no specific T. brucei PFK inhibitors have been identified in the literature, 1x (1.25nM) and 0x PFK enzyme controls (untreated) were included to normalize %Activity of identified inhibitors; 0x enzyme values corresponded to 100%Activity (full inhibition), while 1x PFK enzyme values were used to normalize 0% Activity (no inhibition). The Kinase-Glo Plus protocol varies from the primary screen in that it measures ATP, rather than ADP, concentration, and thus provides a measure of substrate depletion, rather than of product formation.
[…]
(In Kinase-Glo more light means more ATP remaining.)
With `COC(=O)CC(=O)N1CCN(c2ccc(Cl)c(Cl)c2)CC1`, the Potency was 23.9 µM (active).
For the compound `C=C(C)C(=O)Nc1cccc(C2=NOC3(C2)C[C@H](C(N)=O)N(C(=O)C(c2ccccc2)c2ccccc2)C3)c1` (stereo partly specified), the Potency is 1.51 µM (active).
Next, `CCc1ccc(NC(=O)C(=O)NNC(=O)c2cccs2)cc1`: “inactive”; `N/C(=N\OC(=O)Nc1ccc(Cl)c(Cl)c1)c1ncc(C(F)(F)F)cc1Cl`: 26.9 µM (active); `O=C(Cc1ccc([N+](=O)[O-])cc1)N/N=C/c1ccco1`: 19 µM (active).
`O=C1CSC(=S)N1c1ccc(Cl)c(Cl)c1`: the Potency entry is “inactive”.
Next, `O=c1[nH]c(=S)[nH]c2[nH]c(=S)[nH]c12`: 1.35 µM (active); `N#Cc1cccc(CSc2ncnc(N)n2)c1`: 13.5 µM (active); `O=[N+]([O-])/C=C/c1ccc2c(ccn2Cc2ccccc2)c1`: 10.7 µM (active).
Regarding `Cc1nc(N)nc(SCc2ccc([N+](=O)[O-])cc2)c1N`, the Potency was 10.7 µM (active).
Next, `Cc1ccc(-c2nn(-c3ccccc3)cc2/C=C2\SC(=S)N(CCCCCC(=O)O)C2=O)o1`: 9.53 µM (active); `Cc1c(C)c2ccc(OCC(=O)N3CCN(c4cccc(Cl)c4)CC3)cc2oc1=O`: 4.78 µM (active); `COC(=O)c1[nH]c2ccccc2c1NC(=O)CN1CCCc2ccccc21`: “inactive”.
In the case of `C/C=C\C=C\C(=O)N1CC2(CC(c3cccc(NC(=O)/C(C)=C\C)c3)=NO2)C[C@H]1C(N)=O` (stereo partly specified) it was 9.53 µM (active); in that of `Cc1cccc(-n2c(N)c(C(=O)N3CCN(C)CC3)sc2=S)c1`, 6.01 µM (active).
Next, `O=c1[nH]c2ccccc2n2c(-c3ccccc3)nnc12`: 6.01 µM (active); `CCOc1cccc(/C=N/N2C(=O)CSC2=S)c1O`: 30.1 µM (active); `OCCN1CCN(C(=S)c2ccc(-c3ccccc3)cc2)CC1`: 9.53 µM (active).
Take `O=[N+]([O-])c1c(NCCO)cc(Sc2nc3ccccc3s2)c2nonc12`: the Potency is 0.601 µM (active).
In the case of `Cn1nnnc1NCc1ccc(Cl)c(Cl)c1`, the Potency was 10.7 µM (active).
In the case of `Nc1nc(SCc2ccc([N+](=O)[O-])cc2)c2ncn(C3OC(CO)C(O)C3O)c2n1` (stereo unspecified) it was 23.9 µM (active).
Regarding `Cc1ccc(NC(=O)c2cc(-c3ccc(C)o3)nc3ccccc23)nc1`, the Potency is 6.75 µM (active).
As to `O=C1CSC(=S)N1/N=C/c1ccc(O)c([N+](=O)[O-])c1`, the Potency result was “inactive”.
Next, `FC(F)(F)C1CCCN(c2nsc3ccccc23)C1` (stereo unspecified): 2.69 µM (active); `Cn1ccc(=Nc2ccc(NC(=O)c3ccc(N=c4ccn(C)c5ccc([N+](=O)[O-])cc45)cc3)cc2)cc1`: “inactive”.
In the case of `CC(C)(C)c1nnc(NC(=O)C2c3ccccc3Oc3ccccc32)s1` it was 19 µM (active); in that of `OC(CNCc1ccc(Cl)c(Cl)c1)c1ccccc1` (stereo unspecified), 21.3 µM (active); in that of `O=C(NCc1ccc(Cl)c(Cl)c1)c1cccnc1`, 13.5 µM (active).
With `C=CC1=C(C(=O)O)N2C(=O)[C@@H](NC(=O)/C(=N\OCC(=O)O)c3csc(N)n3)[C@H]2SC1`, the Potency was 2.69 µM (active).
As to `CCn1nc(C(=O)NNS(=O)(=O)c2cc(/C=C/C(=O)O)cc(OC)c2OC)c2ccccc2c1=O`, the Potency result is “inactive”.
Next, `O=c1ccnc(Nc2ccc(Cl)cc2)[nH]1`: 21.3 µM (active).
Next, `Cc1nn(Cc2ccc(Cl)c(Cl)c2)c(C)c1NC(=O)c1cc(C2CC2)on1`: 5.36 µM (active); `Cn1sc(=O)c2cc(S(=O)(=O)NC3CC3)ccc21`: 7.57 µM (active).
For `Cc1ccc(C)c(-c2nnc(NC(=O)CS(=O)(=O)c3ccccc3)o2)c1`, the Potency entry was “inactive”.
Next, `O=C(CSc1nc(O)c(Cc2ccccc2)c(=O)[nH]1)Nc1nc2c(s1)CCCC2`: 6.75 µM (active); `COc1ccc(N/C=C(\C2OC(=O)c3ccccc32)[N+](=O)[O-])cc1` (stereo unspecified): “inactive”.
